Data: the supplement of paper PMC9844399
Counter-ions that a name gives are not always drawn.

test system: HeLa; assay: nuclear count per well, robust Z-score vs DMSO; higher = more cells (less toxicity); settings: 10 µM; 6 h
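Also: Hoechst-stained nuclei counted by automated confocal imaging of four fields per well in 384-well plates, with the robust Z-score based on the per-plate DMSO median and robust SD.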

Structure (SMILES) | nuclear count per well
CC[C@H](C)C(=O)O[C@H]1C[C@@H](C)C=C2C=C[C@H](C)[C@H](CC[C@@H](O)C[C@@H](O)CC(=O)O)[C@H]21 [Lovastatin Sodium Salt] | -0.099
CCCCCCCCCCCCC/C=C/[C@@H](O)[C@H](CO)NC(C)=O [C2 Ceramide] | 0.589
N[C@@H](C(=O)N[C@@H]1C(=O)N2C(C(=O)O)=C(Cl)CS[C@H]12)c1ccccc1 [Cefaclor] | -0.195
CCCCNc1cc(C(=O)O)cc(S(N)(=O)=O)c1Oc1ccccc1 [Bumetanide] | 0.602
O=C1NC(=O)C(c2ccccc2)(c2ccccc2)N1 [Phenytoin] | -0.208
CCC[C@@H]1C[C@@H](C(=O)N[C@@H]([C@H]2O[C@H](SC)[C@H](O)[C@@H](O)[C@H]2O)[C@@H](C)O)N(C)C1 | 0.942
CO/N=C(\C(=O)N[C@@H]1C(=O)N2C(C(=O)O)=C(COC(N)=O)CS[C@H]12)c1ccco1 | 0.832
CN(C)/N=N/c1[nH]cnc1C(N)=O [Dacarbazine] | -0.758
Cn1cc(C2=C(c3cn(CCCSC(=N)N)c4ccccc34)C(=O)NC2=O)c2ccccc21 [Ro 31-8220 methanesulfonate salt] | -1.75
Nc1ncnc2c1nc(Br)n2[C@@H]1O[C@@H]2COP(=O)(O)O[C@H]2[C@H]1O [8-Bromo-cAMP] | -0.764
O=C(OCC(O)CO)c1ccccc1Nc1ccnc2cc(Cl)ccc12 (configuration not stated) [Glafenine] | 0.384
COc1ccnc(C[S+]([O-])c2nc3cc(OC(F)F)ccc3[nH]2)c1OC (configuration not stated) [Pantoprazole] | -0.31
